Molecules are shown by their SMILES. In all, about 580,000 compounds went through this assay and about 6,100 (1.1%) were called active. Not shown: some 15% with an inconclusive outcome. Calls come from the whole dose curve; as a rule, active = well fitted inhibition curve with a large enough effect; inconclusive = small, poorly fitted or top-dose-only effect, or another doubt; inactive = no such curve, though single readings can be large or run the other way. Only a selection was taken, and actives are over-represented in it overall.
% is set by controls: 0 for no effect and ±100 for the full control effect; potency is the fitted concentration of half-maximal effect.

This assay deals with Polyunsaturated fatty acid lipoxygenase ALOX12 (Homo sapiens) (UniProt P18054). Description: Primary qHTS assay for inhibitors of human arachidonate 12S-lipoxygenase (ALOX12): Round 2. The conditions noted are these: purified 12hLO, xylenol orange hydroperoxide absorbance; series mostly up to 108 µM; activity change, negative = inhibition: at the top concentration. The text has this: Assay Provider: Theodore R. Holman Ph.D. University of California, Santa Cruz, California Human lipoxygenase 12hLO is a member of the closely related lipoxygenase family of enzymes which catalyze the site-specific oxidation of arachidonic acid to various hormone precursor molecules and as such is a candidate for drug development in a variety of disease areas, such as cancer and inflammation. Inhibition of 12hLO activity was screened by utilizing arachidonic acid as a substrate. The extent of hydroperoxide product formation was measured by a secondary chromogenic reaction in which xylenol orange (XO, Sigma-Aldrich, cat. number 39,818-7) reacts with the ferric ions produced from the reaction between the hydroperoxide and ferrous ions. The Fe (III)-XO complex is characterized with red-shifted absorbance at 560 nm. A purified preparation of human 12hLO was supplied by Dr. Holman laboratory, University of California, Santa Cruz.
Polyunsaturated fatty acid lipoxygenase ALOX12 (Homo sapiens), sequence (P18054 whole entry, looked up): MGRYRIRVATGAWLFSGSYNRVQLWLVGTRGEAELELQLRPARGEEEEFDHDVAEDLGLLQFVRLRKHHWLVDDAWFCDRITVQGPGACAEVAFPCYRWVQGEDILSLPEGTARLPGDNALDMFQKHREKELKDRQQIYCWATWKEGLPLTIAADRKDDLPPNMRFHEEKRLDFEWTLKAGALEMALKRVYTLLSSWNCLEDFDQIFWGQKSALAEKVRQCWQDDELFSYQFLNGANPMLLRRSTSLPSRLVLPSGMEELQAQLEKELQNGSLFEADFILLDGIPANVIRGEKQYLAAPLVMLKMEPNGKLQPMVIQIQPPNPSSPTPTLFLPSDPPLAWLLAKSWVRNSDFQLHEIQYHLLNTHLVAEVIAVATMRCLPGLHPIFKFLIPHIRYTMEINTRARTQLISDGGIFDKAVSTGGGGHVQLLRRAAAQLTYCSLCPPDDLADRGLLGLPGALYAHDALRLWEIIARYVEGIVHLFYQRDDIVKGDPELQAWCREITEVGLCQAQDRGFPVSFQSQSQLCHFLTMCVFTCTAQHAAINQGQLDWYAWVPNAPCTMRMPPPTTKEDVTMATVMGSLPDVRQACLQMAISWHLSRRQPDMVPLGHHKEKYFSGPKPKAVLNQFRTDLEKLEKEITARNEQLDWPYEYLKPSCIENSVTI
PROTOCOL TABLE SEQUENCE No. (e.g., 1, 2, 3, etc.); […] (e.g., Cells, Incubation, Reagent, etc.); VALUE; DESCRIPTION 1; Enzyme; 3 uL; 150 nM 12hLO enzyme solution dispensed in 1536-well Greiner black, clear bottom plates. 2; Compound; 23 nL; compounds and controls were added. 3; Incubate; 15 min; room temperature. 4; Substrate; 1 uL; 40 uM arachidonic acid (final concentration). 5; Incubate; 30 min; room temperature. 6; Reagent; 4 uL; Fe-XO solution was added to each well. 7; Incubation; 30 min; room temperature 8; Detector; absorbance; Read 1 at 405 nm absorbance using ViewLux (Perkin-Elmer) CCD imager. 9; Detector; absorbance; Read 2 at 573 nm absorbance using ViewLux (Perkin-Elmer) CCD imager. NOTES (numbers refer to sequence above) 1; 150 nM 12hLO (final concentration) in buffer solution (25 mM Hepes, 0.01% Triton X-100, pH 7.0) was dispensed in columns 1, 2, 5-48. Column 1 is neutral (100% activity). Buffer only was dispensed in columns 3 and 4 as no enzyme negative controls. The plates were covered with metal lids with gas-exchange holes. 2; Compounds were pin transferred via a Kalypsys Pin Tool (Wako USA) in column 5-48. Control compound was transferred in column 2, titration of nordihydroguaiaretic acid (NDGA, Sigma-Aldrich, N5023) with top concentration of 20 mM in DMSO then 1:3 dilution in duplicate. Dilution factor of 23 nL into 4 uL final assay volume. 3; Covered assay plates were incubated for 15 min at room temperature. 4; Substrate was added to start the reaction; 40 uM arachidonic acid (Sigma-Aldrich, St. Louis, MO) was dispensed throughout the plate. 6; Chromogenic detection reagent solution (divalent iron/xylenol orange, Fe-XO) was added to each well: 200 uM xylenol orange, 300 uM ferrous ammonium sulfate prepared freshly in 50 mM sulfuric acid. 8, 9; Two absorbance readouts were obtained at 405 nm and at 573 nm using a ViewLux high-throughput CCD plate imager (Perkin-Elmer). The 573 to 405 (Read 2 / Read 1) absorbance ratio was used to compute reaction progress.
For the compound `COCc1ccc(CNC(=O)c2ccc(C#N)cc2)cc1`, the “activity change, negative = inhibition” value was -5.14% (inactive). Turning to `CC1CCCCC1NC(=O)CSc1nnc(-c2ccncc2)n1CCCN(C)C` (stereo unspecified), the Potency is 0.355 µM (active). `CN1CCCN(S(=O)(=O)c2ccc3c(c2)CCC3)c2ccccc21`: the “activity change, negative = inhibition” value was 25.4% (inactive). Take `O=C(CCc1c[nH]c2ccccc12)NCCc1cccnc1`: the “activity change, negative = inhibition” value is -7.37% (inactive). On to `CC(=O)N1CCN(C(=O)Cn2c(-c3ccccc3)cc3ccccc32)CC1`, for which the “activity change, negative = inhibition” value was -56.7% (inactive). In the case of `O[C@H]1C[C@H](c2ccc(Cl)cc2)N(Cc2cccs2)C[C@@H]1n1cc(C2CC2)nn1`, the Potency is 44.7 µM (active). Turning to `CCOc1ccc2[nH]c(=O)c(CN(CCCO)C(C)=O)cc2c1`, the “activity change, negative = inhibition” value was 13.7% (inactive). Consider `O=C(c1ccc(F)cc1)N1CCCC(c2nn(-c3cccc(Cl)c3)c(=O)[nH]2)C1` (stereo unspecified), for which the “activity change, negative = inhibition” value is 5.72% (inactive).

Consider `COc1cccc(-c2nc(SCC(=O)Nc3nccs3)c(-c3ccc(Cl)cc3)[nH]2)c1`, for which the “activity change, negative = inhibition” value is 9.61% (inactive). On to `CCN1C(=O)[C@@H]2[C@@H](c3ccc(-c4ccc(OC)cc4)c(OC)c3)N3CCC[C@@]3(C(=O)OC)[C@@H]2C1=O`, for which the “activity change, negative = inhibition” value was -21.7% (inactive).

As to `CC(CNC(=O)c1cc2ccccc2s1)N1CCCC1` (stereo unspecified), the “activity change, negative = inhibition” value is -16.1% (inactive). With `COc1cc(/C=C2/NC(=O)NC2=O)ccc1OCc1ccccc1F`, the “activity change, negative = inhibition” value was 4.85% (inactive). Regarding `Fc1ccccc1N1CCN(c2nc(-c3cccnc3)nc3ccccc23)CC1`, the “activity change, negative = inhibition” value is 0.0579% (inactive). For the compound `COC(=O)C1=C(C)N(C)C(C)=C(C(=O)OC)C1c1cccc(Br)c1`, the “activity change, negative = inhibition” value is 34.3% (inactive). Take `COc1ccccc1C(=O)N1CCc2c(nc3cc(-c4ccccc4Cl)[nH]n3c2=O)C1`: the “activity change, negative = inhibition” value was -1.72% (inactive). `Cc1ccc(/C=C/C(=O)Nc2ccc([N+](=O)[O-])c(NC(=O)/C=C/c3ccc(C)o3)c2)o1`: the Potency was 6.31 µM (active). For `CN(C)c1ccc(C=O)s1`, the “activity change, negative = inhibition” value is -2.25% (inactive). As to `CCCCC(=O)Nc1ccccc1C(C)CC` (stereo unspecified), the “activity change, negative = inhibition” value is 2.54% (inactive). With `O=S(=O)(NC1CC1)c1ccc2c3c(cccc13)CC2`, the “activity change, negative = inhibition” value was 8.58% (inactive). In the case of `O=C(c1cccc(F)c1)N1CCN(c2ccc([N+](=O)[O-])c3cccnc23)CC1`, the Potency is 39.8 µM (active). On to `COCCN1C(=O)C(=O)/C(=C(/O)c2ccc(S(=O)(=O)N3CCCCC3)cc2)C1c1ccc(OC)c(OC)c1` (stereo unspecified), for which the Potency is 14.1 µM (active).

On to `O=C(Nc1cccc2cccnc12)C1=C(c2ccccc2)S(=O)(=O)CCO1`, for which the “activity change, negative = inhibition” value is 23.8% (inactive). In the case of `O=C(CCc1ncc(-c2ccccc2)o1)Nc1nc2ccccc2s1`, the “activity change, negative = inhibition” value was -24.4% (inactive). In the case of `NCCC(=O)Nc1ccccn1`, the “activity change, negative = inhibition” value is -72.1% (inactive). `CC(C)Cn1nc(C(=O)Nc2ccc3nc(N4CCOCC4)sc3c2)c2ccccc2c1=O`: the “activity change, negative = inhibition” value was -20.9% (inactive). On to `O=C(O)c1ccc2nc[nH]c2c1`, for which the “activity change, negative = inhibition” value was 0.982% (inactive).

Consider `N#Cc1ccc(OCC(O)CNCCC2=CCCCC2)cc1` (stereo unspecified), for which the “activity change, negative = inhibition” value was 5.82% (inactive). Regarding `CC(C)NC(=O)c1cccc2c1CCCN2CC(=O)NCCc1ccccc1`, the “activity change, negative = inhibition” value was -6.04% (inactive).

Take `CCS(=O)(=O)N(C)CCCNC(=O)c1cn(C)c2ccccc12`: the “activity change, negative = inhibition” value was 13.5% (inactive). Consider `NC(=O)c1c(Nc2nc3c(F)cccc3s2)sc2c1CCCC2`, for which the Potency is 28.2 µM (active). Consider `CC(C)(C)C(=O)N1CCC(c2nn(-c3ccc(F)cc3)c(=O)[nH]2)CC1`, for which the “activity change, negative = inhibition” value was 3.33% [at 176 µM] (inactive). Turning to `CSc1cccc(NC(=O)N[C@H]2CCN3C(=O)[C@H](Cc4ccc(F)cc4)NC(=O)[C@@H]3C2)c1`, the “activity change, negative = inhibition” value was -21% (inactive). Take `CCn1nc(C)c(CNC(=O)Nc2cc(Cl)ccc2OC)c1C`: the “activity change, negative = inhibition” value was 23.7% (inactive). For `S=c1[nH]nc2c3c4c(sc3ncn12)CCCC4`, the Potency is 0.562 µM (active).

As for `Cc1sc2ncnc(Sc3nnc(-c4ccccc4F)n3C)c2c1C`, the “activity change, negative = inhibition” value is 3.83% (inactive). Turning to `CCn1nnc(NC(=O)c2cc3ccccc3cc2OC)n1`, the “activity change, negative = inhibition” value was -19.5% (inactive).

On to `O=C(COc1ncnc2ccccc12)Nc1cc(F)ccc1F`, for which the “activity change, negative = inhibition” value was 1.32% (inactive). As to `COc1ccc(-c2nn(-c3ccccc3)cc2C(=O)NCC(C(C)C)N2CCOCC2)cc1` (stereo unspecified), the “activity change, negative = inhibition” value was 0% (inactive). For `CC(=O)c1c(N2CCOCC2)nc(=S)n(Cc2ccccc2)c1C`, the “activity change, negative = inhibition” value was 0% (inactive). For the compound `CCOC(=O)C(NC(=O)CC(C)C)(Nc1sc2c(c1C(N)=O)CCCC2)C(F)(F)F` (stereo unspecified), the “activity change, negative = inhibition” value is 0.0335% (inactive).

Regarding `CO[C@H]1C(=O)N(C(C)C)[C@H]1C1CCN(C(=O)Nc2ccc(C)c(C)c2)CC1`, the “activity change, negative = inhibition” value is 12.5% (inactive). For the compound `CCCCN1CC(C(=O)Nc2ccc(C(=O)Nc3ccccc3F)cc2)CC1=O` (stereo unspecified), the “activity change, negative = inhibition” value is 11.8% (inactive). For `Cc1cccc(-c2cc(C(=O)NCC3CCCO3)c3ccccc3n2)c1` (stereo unspecified), the “activity change, negative = inhibition” value is -41.8% (inactive).

Consider `CCN1C(=O)N/C(=C/c2cn(CC(=O)Nc3ccc(F)cc3)c3ccccc23)C1=O`, for which the “activity change, negative = inhibition” value was -78.9% (inactive). On the same count and under the same terms, the same measure for `CCCNC(=O)CC1COCCN1C(=O)CCc1c(C)nc(=O)[nH]c1C` (stereo unspecified): 4.55% (inactive). On to `COc1cc(CNCCSc2nnnn2C)ccc1OCc1ccc(Cl)cc1Cl`, for which the Potency was 39.8 µM (active).

For `CC(C)CCNc1nc(-c2ccc(S(=O)(=O)N3CCOCC3)cc2)cs1`, the “activity change, negative = inhibition” value was -5.58% (inactive). As for `O=C(COC(=O)c1cnccn1)Nc1cccc2ccccc12`, the “activity change, negative = inhibition” value was -1.25% (inactive). Still for that read-out and setting: in the case of `CC1CC(C)(C)NC(=S)N1CCC(=O)N1CCN(Cc2ccccc2)CC1` (stereo unspecified) it was -2.83% (inactive). In the case of `Cc1ccsc1C1C(C#N)=C(N)OC2=C1C(=O)CC(C)(C)C2` (stereo unspecified), the “activity change, negative = inhibition” value was 0% (inactive). Regarding `CC(=O)C1=C(C)N(Cc2ccccc2)C(=S)NC1c1cccc(Br)c1` (stereo unspecified), the Potency is 44.7 µM (active).

Source of the values: PubChem BioAssay AID1671190 (National Center for Advancing Translational Sciences (NCATS), 2021).
